# Source: PubChem BioAssay (Tox21)
# Unmarked numbers belong to inactive results. Results filed as inconclusive are left out. Entries that show only a call come without a potency. Calls of active or inactive are those of the source. Unless noted, the call rests on the fitted dose curve; in most records, active means well fitted curve in the direction sought with a large enough effect in the repeat runs; inconclusive means weak or mixed curves; inactive means no such curve, though single readings can be large; an effect the other way counts as inactive or inconclusive.
# What was measured:
# [1] = qHTS assay to identify small molecule agonists of the hypoxia (HIF-1) signaling pathway (AID 1224846; active means well fitted activation curve with a large enough effect in the signal ratio in the repeat runs, not every such curve was filed as active; the % refers to the signal ratio)
# Procedure, shortened: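 Measured by blue/green FRET after loading CCF4-AM: beta-lactamase expressed from a hypoxia response element in ME-180 cells. Test agents were delivered in DMSO and left 17 hrs; cells had been plated 5 hrs earlier in low-serum (0.5% dialyzed FBS) medium.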
# [2] = qHTS assay to identify small molecule agonists of H2AX - cell viability counter screen (AID 1224847; calls by dose curve; further: nearly all actives have a fitted effect of over 30% in size; further: potency means the concentration at half of the fitted maximal effect)
# Procedure, shortened: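 Read-out: CellTiter-Glo luminescence, 30 min RT. Cells: wild-type CHO-K1, 1000/well, 10% FBS, plated overnight at 37C. Treatment: 15 concentrations, 3 hr, 37C, 0.76% DMSO.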
# [3] = qHTS assay to identify small molecule antagonists of the estrogen related receptor (ERR) signaling pathway from Tox21 library (AID 1224848); further: nearly all actives have a fitted effect of over 50% in size; further: potency means the concentration at half of the fitted maximal effect
# Procedure, shortened: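 ERR reporter cell line (from NTP) seeded 2,000 cells/well, rested 6 h at 37 C/5% CO2, then pin-dosed with compounds in DMSO. After 18 h at 37 C, ONE-Glo added; luminescence read after 30 min at room temperature.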
# [4] = qHTS assay to identify small molecule agonists of the estrogen related receptor (ERR) signaling pathway from Tox21 library (AID 1224849; calls by dose curve; further: nearly all actives have a fitted effect of over 15% in size); details: ERR reporter cell line, ONE-Glo luciferase, 18 h; at 92.4 µM (top of the series) unless noted
# Procedure, shortened: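 We plated ERR reporter cells, waited 6 h, added compounds in DMSO by pin tool and incubated them 18 h at 37 C. ONE-Glo was then added and luminescence read after 30 min.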
# [5] = qHTS RealTime-Glo MT Cell Viability Assay in HEK293 cells - 32 hour (AID 1224868); further: nearly all actives have a fitted effect of over 50% in size; further: potency means the concentration at half of the fitted maximal effect
# Procedure, shortened: (§1)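 Luminescence generated by NanoLuc from substrate produced by living HEK293 cells served as the viability signal. Each value reflects the reading at its stated time point during continuous 40 h compound exposure at 37 C.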
# [6] = A CellTox Green Cytotoxicity Assay to monitor cytotoxicity in HEK293 cells - 0 hour (AID 1224869); further: nearly all actives have a fitted effect of over 50% in size
# Procedure, shortened: (§2)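 Each value comes from one timepoint of a single continuous run in which HEK293 cells with CellTox Green were exposed to compound for up to 40 h at 37 C, dye fluorescence rising with cell death.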
# [7] = qHTS RealTime-Glo MT Cell Viability Assay in HEK293 cells - 16 hour (AID 1224872); further: nearly all actives have a fitted effect of over 50% in size; further: potency means the concentration at half of the fitted maximal effect
# Procedure, shortened: as §1
# [8] = qHTS RealTime-Glo MT Cell Viability Assay in HepG2 cells - 8 hour (AID 1224873); further: nearly all actives have a fitted effect of over 55% in size; further: potency means the concentration at half of the fitted maximal effect
# Procedure, shortened: (§3)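 HepG2 cells (600/well) mixed with RealTime-Glo MT reagent, settled 5 h at 37 C/5% CO2 before compound addition. Nonlytic NanoLuc luminescence from viable-cell prosubstrate reduction read repeatedly during 40 h treatment at 37 C.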
# [9] = qHTS RealTime-Glo MT Cell Viability Assay in HEK293 cells - 40 hour (AID 1224874); details: RealTime-Glo luminescence; max response: hits give low values; further: nearly all actives have a fitted effect of over 50% in size; further: potency means the concentration at half of the fitted maximal effect
# Procedure, shortened: (§4)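 qHTS format; HEK293 cells with NanoLuc/prosubstrate reagent, 37 C/5% CO2 for 5 h pre-dosing; compounds 23 nL in DMSO; luminescence at each time point reflects viable cells.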
# [10] = A CellTox Green Cytotoxicity Assay to monitor cytotoxicity in HEK293 cells - 24 hour (AID 1224875); further: nearly all actives have a fitted effect of over 45% in size; further: potency means the concentration at half of the fitted maximal effect
# Procedure, shortened: as §2
# [11] = A CellTox Green Cytotoxicity Assay to monitor cytotoxicity in HepG2 cells - 40 hour (AID 1224879); further: nearly all actives have a fitted effect of over 40% in size; further: potency means the concentration at half of the fitted maximal effect
# Procedure, shortened: (§5)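 Continuous culture of HepG2 cells with a membrane-impermeant DNA dye; rising fluorescence marks dead cells. Compound exposure lasted up to 40 h at 37 C, with reads every 8 h from 0 h.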
# [12] = A CellTox Green Cytotoxicity Assay to monitor cytotoxicity in HEK293 cells - 32 hour (AID 1224881); further: nearly all actives have a fitted effect of over 40% in size; further: potency means the concentration at half of the fitted maximal effect
# Procedure, shortened: as §2
# [13] = qHTS assay to identify small molecule agonists of H2AX (AID 1224845; active means well fitted activation curve with a large enough effect in the signal ratio in the repeat runs, not every such curve was filed as active; the % refers to the signal ratio; further: potency means the concentration at half of the fitted maximal effect)
# Procedure, shortened: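 Wild-type CHO-K1 cells, plated overnight, exposed 3hr at 37C to 15 concentrations (0.76% DMSO final). Lysed, then HTRF anti-pH2AX (S139) cryptate and anti-H2AX-d2 antibodies, 24 hr room temperature; 665/620 nm emission read.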
# [14] = qHTS RealTime-Glo MT Cell Viability Assay in HepG2 cells - 40 hour (AID 1224870); further: nearly all actives have a fitted effect of over 50% in size; further: potency means the concentration at half of the fitted maximal effect
# Procedure, shortened: as §3
# [15] = A CellTox Green Cytotoxicity Assay to monitor cytotoxicity in HepG2 cells - 16 hour (AID 1224876); further: nearly all actives have a fitted effect of over 45% in size; further: potency means the concentration at half of the fitted maximal effect
# Procedure, shortened: as §5
# [16] = qHTS RealTime-Glo MT Cell Viability Assay in HepG2 cells - 32 hour (AID 1224877); further: nearly all actives have a fitted effect of over 55% in size; further: potency means the concentration at half of the fitted maximal effect
# Procedure, shortened: (§6)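 Tox21 10K library screened in qHTS format on HepG2 cells carrying RealTime-Glo reagents. Compounds were added after a 5 h preincubation, and the luminescent signal from continuous culture was measured repeatedly during 40 h treatment.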
# [17] = A CellTox Green Cytotoxicity Assay to monitor cytotoxicity in HepG2 cells - 24 hour (AID 1224878); further: nearly all actives have a fitted effect of over 45% in size; further: potency means the concentration at half of the fitted maximal effect
# Procedure, shortened: as §5
# [18] = qHTS RealTime-Glo MT Cell Viability Assay in HEK293 cells - 0 hour (AID 1224880); further: nearly all actives have a fitted effect of over 45% in size; further: potency means the concentration at half of the fitted maximal effect
# Procedure, shortened: as §4
# [19] = qHTS RealTime-Glo MT Cell Viability Assay in HepG2 cells - 24 hour (AID 1224867); further: nearly all actives have a fitted effect of over 50% in size; further: potency means the concentration at half of the fitted maximal effect
# Procedure, shortened: as §6
# [20] = A CellTox Green Cytotoxicity Assay to monitor cytotoxicity in HEK293 cells - 40 hour (AID 1224871); further: nearly all actives have a fitted effect of over 45% in size; further: potency means the concentration at half of the fitted maximal effect
# Procedure, shortened: as §2
structure (smiles),measurement,setting,value
CC(C)n1nc(-c2cc3cc(O)ccc3[nH]2)c2c(N)ncnc21,Potency,[1],inactive
same,Potency,[2],inactive
same,Potency,[3],1.06 µM (active)
same,"activity change, positive = activation",[4],-55.4% [at 42.5 µM]
same,Potency,[5],0.239 µM (active)
same,Potency,[6],inactive
same,Potency,[7],0.477 µM (active)
same,Potency,[8],inactive
same,Potency,[9],0.19 µM (active)
same,Potency,[10],inactive
same,Potency,[11],23.9 µM (active)
same,Potency,[12],inactive
CCCCCCC[N+](CC)(CC)CCCCc1ccc(Cl)cc1,Potency,[13],inactive
same,Potency,[2],inactive
same,Potency,[5],1.9 µM (active)
same,Potency,[6],inactive
same,Potency,[14],23.9 µM (active)
same,Potency,[8],inactive
same,Potency,[9],1.9 µM (active)
same,Potency,[10],inactive
same,Potency,[15],26.8 µM (active)
same,Potency,[16],23.9 µM (active)
same,Potency,[17],26.8 µM (active)
same,Potency,[11],23.9 µM (active)
same,Potency,[18],inactive
same,Potency,[12],5.35 µM (active)
S=c1[nH]c2ccccc2s1,Potency,[1],inactive
same,Potency,[2],inactive
same,Potency,[3],54.5 µM (active)
same,"activity change, positive = activation",[4],-59.1%
same,Potency,[19],inactive
same,Potency,[5],inactive
same,Potency,[6],inactive
same,Potency,[14],inactive
same,Potency,[7],inactive
same,Potency,[8],inactive
same,Potency,[10],43.6 µM (active)
same,Potency,[16],inactive
same,Potency,[11],inactive
same,Potency,[18],inactive
same,Potency,[12],49 µM (active)
CN1CCN(CCC(=O)N2c3ccccc3Sc3ccc(C(F)(F)F)cc32)CC1,Potency,[1],inactive
same,"activity change, positive = activation",[4],-67.1% [at 42.5 µM]
same,Potency,[19],23.9 µM (active)
same,Potency,[6],inactive
same,Potency,[8],inactive
same,Potency,[15],10.7 µM (active)
same,Potency,[17],15.1 µM (active)
same,Potency,[11],21.3 µM (active)
same,Potency,[18],inactive
C/C(=C(/OCCOc1ccc(Cl)cc1)c1ccc(Cl)cc1Cl)n1ccnc1,Potency,[13],inactive
same,Potency,[2],inactive
same,Potency,[19],inactive
same,Potency,[6],inactive
same,Potency,[14],inactive
same,Potency,[20],inactive
same,Potency,[8],inactive
same,Potency,[10],inactive
same,Potency,[15],inactive
same,Potency,[16],inactive
same,Potency,[17],inactive
same,Potency,[11],inactive
same,Potency,[18],inactive
same,Potency,[12],inactive
O=C(NOCC1CC1)c1ccc(F)c(F)c1Nc1ccc(I)cc1Cl,Potency,[13],inactive
same,Potency,[3],11.9 µM (active)
same,"activity change, positive = activation",[4],-59% [at 42.5 µM]
same,Potency,[6],inactive
same,Potency,[14],0.535 µM (active)
same,Potency,[20],inactive
same,Potency,[8],inactive
same,Potency,[9],23.9 µM (active)
same,Potency,[10],inactive
same,Potency,[15],inactive
same,Potency,[17],0.0425 µM (active)
same,Potency,[11],0.107 µM (active)
same,Potency,[12],inactive
CS(=O)(=O)CCNCc1ccc(-c2ccc3ncnc(Nc4ccc(OCc5cccc(F)c5)c(Cl)c4)c3c2)o1,Potency,[13],inactive
same,Potency,[3],9.44 µM (active)
same,"activity change, positive = activation",[4],-48.5% [at 42.5 µM]
same,Potency,[6],inactive
same,Potency,[20],inactive
same,Potency,[7],19 µM (active)
same,Potency,[8],23.9 µM (active)
same,Potency,[10],inactive
same,Potency,[15],inactive
same,Potency,[18],0.674 µM (active)
same,Potency,[12],inactive
O=C(Oc1cccc2cccnc12)c1ccccc1,Potency,[13],9.82 µM (active)
same,Potency,[3],0.133 µM (active)
same,"activity change, positive = activation",[4],-60.1% [at 42.5 µM]
same,Potency,[19],inactive
same,Potency,[5],inactive
same,Potency,[6],inactive
same,Potency,[14],5.35 µM (active)
same,Potency,[7],inactive
same,Potency,[8],inactive
same,max response,[9],-33.8%
same,Potency,[10],inactive
same,Potency,[11],0.477 µM (active)
same,Potency,[18],inactive
O=[N+]([O-])c1cc(Cl)c(Cl)c(Cl)c1Cl,Potency,[1],inactive
same,Potency,[2],inactive
same,"activity change, positive = activation",[4],-25.7%
same,Potency,[19],inactive
same,Potency,[6],inactive
same,Potency,[14],inactive
same,Potency,[7],inactive
same,Potency,[8],inactive
same,Potency,[16],inactive
same,Potency,[18],inactive
N/C(=N\N=C\c1ccc(Cl)cc1)N/N=C/c1ccc(Cl)cc1,Potency,[13],inactive
same,Potency,[3],29.8 µM (active)
same,"activity change, positive = activation",[4],-44.1% [at 42.5 µM]
same,Potency,[6],inactive
same,Potency,[20],23.9 µM (active)
same,Potency,[10],23.9 µM (active)
same,Potency,[15],21.3 µM (active)
same,Potency,[17],21.3 µM (active)
same,Potency,[11],23.9 µM (active)
same,Potency,[12],23.9 µM (active)
CN(C/C=C/C#CC(C)(C)C)Cc1cccc2ccccc12,Potency,[1],inactive
same,Potency,[2],55.2 µM (active)
same,Potency,[19],inactive
same,Potency,[6],inactive
same,Potency,[14],inactive
same,Potency,[8],inactive
same,Potency,[15],inactive
same,Potency,[16],inactive
same,Potency,[17],inactive
same,Potency,[11],inactive
C=CC(=O)OCCn1c(=O)n(CCOC(=O)C=C)c(=O)n(CCOC(=O)C=C)c1=O,Potency,[13],25.3 µM (active)
same,Potency,[3],inactive
same,"activity change, positive = activation",[4],-78.2%
same,Potency,[19],21.9 µM (active)
same,Potency,[5],11 µM (active)
same,Potency,[6],inactive
same,Potency,[14],19.5 µM (active)
same,Potency,[20],21.9 µM (active)
same,Potency,[7],11 µM (active)
same,Potency,[9],11 µM (active)
same,Potency,[10],49 µM (active)
same,Potency,[15],49 µM (active)
same,Potency,[16],24.5 µM (active)
same,Potency,[17],49 µM (active)
same,Potency,[11],21.9 µM (active)
same,Potency,[18],inactive
same,Potency,[12],34.7 µM (active)
CCN(Cc1cccnc1)C(=O)c1cccc(Cl)c1[C@]1(C)C(=O)N(Cc2ccc(OC)cc2OC)c2ccc(Cl)cc21,Potency,[13],inactive
same,Potency,[2],inactive
same,Potency,[5],20.4 µM (active)
same,Potency,[6],inactive
same,Potency,[20],inactive
same,Potency,[7],22.9 µM (active)
same,Potency,[8],20.4 µM (active)
same,Potency,[9],20.4 µM (active)
same,Potency,[10],inactive
same,Potency,[15],inactive
same,Potency,[11],inactive
same,Potency,[12],inactive
CCC(Cl)C(Cl)C(Cl)CC(Cl)C(Cl)C(C)Cl (stereo unspecified),Potency,[1],inactive
same,Potency,[19],inactive
same,Potency,[5],inactive
same,Potency,[6],inactive
same,Potency,[14],inactive
same,Potency,[20],inactive
same,Potency,[8],inactive
same,max response,[9],-19.8%
same,Potency,[10],inactive
same,Potency,[15],inactive
same,Potency,[16],inactive
same,Potency,[11],inactive
same,Potency,[18],inactive
same,Potency,[12],inactive
Cc1cccc(N(C)C(=S)Oc2ccc3c(c2)C2CCC3C2)c1 (stereo unspecified),Potency,[13],inactive
same,Potency,[3],inactive
same,"activity change, positive = activation",[4],-2.97% [at 42.5 µM]
same,Potency,[19],inactive
same,Potency,[5],inactive
same,Potency,[6],inactive
same,Potency,[14],inactive
same,Potency,[20],inactive
same,Potency,[7],inactive
same,Potency,[8],inactive
same,max response,[9],-13.2%
same,Potency,[10],inactive
same,Potency,[16],inactive
same,Potency,[17],inactive
same,Potency,[11],inactive
same,Potency,[18],inactive
same,Potency,[12],inactive
